A selection: hits, their analogues and other compounds. The true share with any hit is near 1.7%.
KCNH2 WT inh: qHTS for Inhibitors of KCHN2 3.1: Wildtype qHTS; Voltage-gated inwardly rectifying potassium channel KCNH2 (Homo sapiens), Q12809; U2OS, BacMam KCNH2, thallium flux FluxOr; stronger effect = lower value; activity change, % at 1.84 µM; 340,000 tested, 0.37% active;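 active means maximum activity change below -70%; inconclusive means maximum activity change between -70% and -50%; inactive means maximum activity change above -50%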
Target sequence (Q12809 whole entry, looked up): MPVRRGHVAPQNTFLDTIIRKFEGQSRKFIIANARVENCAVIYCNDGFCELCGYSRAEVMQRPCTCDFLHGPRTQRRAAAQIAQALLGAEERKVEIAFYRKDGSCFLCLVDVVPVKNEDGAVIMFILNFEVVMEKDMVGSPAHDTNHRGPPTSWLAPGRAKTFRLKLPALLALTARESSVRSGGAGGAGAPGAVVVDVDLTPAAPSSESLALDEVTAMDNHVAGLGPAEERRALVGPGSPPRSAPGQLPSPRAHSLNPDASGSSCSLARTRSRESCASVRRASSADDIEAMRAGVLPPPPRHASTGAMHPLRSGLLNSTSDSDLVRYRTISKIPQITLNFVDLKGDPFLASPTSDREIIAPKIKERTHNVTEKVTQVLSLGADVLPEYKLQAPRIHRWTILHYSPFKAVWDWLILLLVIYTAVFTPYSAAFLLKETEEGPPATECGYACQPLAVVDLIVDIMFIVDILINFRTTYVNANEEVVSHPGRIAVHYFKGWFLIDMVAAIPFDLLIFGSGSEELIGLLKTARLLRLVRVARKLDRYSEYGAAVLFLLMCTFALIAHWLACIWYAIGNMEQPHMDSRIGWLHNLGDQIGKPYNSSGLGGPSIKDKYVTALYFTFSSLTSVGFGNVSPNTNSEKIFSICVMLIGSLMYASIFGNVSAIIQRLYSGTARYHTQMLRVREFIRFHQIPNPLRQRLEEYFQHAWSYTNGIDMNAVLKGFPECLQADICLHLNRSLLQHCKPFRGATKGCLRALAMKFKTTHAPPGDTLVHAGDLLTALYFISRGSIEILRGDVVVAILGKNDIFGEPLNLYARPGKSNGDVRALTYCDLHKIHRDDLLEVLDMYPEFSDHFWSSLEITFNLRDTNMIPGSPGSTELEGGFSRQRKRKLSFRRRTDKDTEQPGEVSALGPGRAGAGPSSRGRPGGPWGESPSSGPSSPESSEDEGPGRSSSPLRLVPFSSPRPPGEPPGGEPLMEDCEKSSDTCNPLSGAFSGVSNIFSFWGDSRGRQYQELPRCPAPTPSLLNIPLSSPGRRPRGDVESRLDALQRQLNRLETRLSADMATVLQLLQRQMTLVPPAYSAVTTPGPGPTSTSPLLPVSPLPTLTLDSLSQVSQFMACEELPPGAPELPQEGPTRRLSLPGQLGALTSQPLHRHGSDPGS
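U2OS cells transduced with wild-type KCNH2 virus are loaded with FluxOr dye for 45 min, and thallium flux is measured in kinetic reads before and after stimulation buffer. Rate constants are normalized to DMSO controls.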
Giardia kill: Small Molecules that selectively kill Giardia lamblia: qHTS | AID 540267, 2011 | activity change, % at 7.66 µM, hits read low | Giardia lamblia trophozoite viability | 340,000 tested, 0.15% active; in the data active means activity change below about -80%; inconclusive means between about -30% and that limit;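 further: parasites exposed to compound for two days anaerobically before the ATP read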
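Killing of trophozoites was scored by loss of ATP luminescence after a 48 hrs anaerobic exposure to compounds at 37 deg C, using 100 cells per well.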
KCNH2 3.1 block: qHTS for Inhibitors of KCHN2 3.1: Mutant qHTS. Potassium voltage-gated channel subfamily H member 2, brain isoform KCNH2 3.1 (human). U2OS KCNH2 3.1, thallium flux FluxOr; stronger effect = lower value. activity change, % (tested at about 1.8 µM). 340,000 tested, 0.95% active. AID 720553, 2013;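 active means maximum activity change below -70%; inconclusive means maximum activity change from -70% to -50%; inactive means maximum activity change above -50%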;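 further: thallium influx rate constant from kinetic fluorescence after stimulation buffer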
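Thallium flux via FluxOr fluorescence (Red40 quencher, 45 min loading) in U2OS cells virally expressing the KCNH2 3.1 isoform (1.77 x 10^8 /mL virus, overnight at 37 C). Rate constants from 2-min kinetic reads post-stimulation, normalised to positive and negative controls.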
USP1-UAF1 inh: Inhibitors of USP1/UAF1: Primary Screen | Potency, µM (highest dose often 57.1 µM), for inactives: top-dose activity change, negative = inhibition, usual class: inhibitors | 390,000 tested, 0.23% active | Ubiquitin carboxyl-terminal hydrolase 1 (Homo sapiens), O94782 | AID 743255, 2014 | recombinant USP1/UAF1, Ub-Rhodamine cleavage fluorescence; active means well fitted inhibition curve with a large enough effect; inconclusive means small, poorly fitted or top-dose-only effect; inactive means no such curve, though single readings can be large or run the other way; further: potency means the concentration at half of the fitted maximal effect; nearly all actives have a fitted effect of over 60% in size
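USP1/UAF1 complex (1 nM) preincubated 15 min at room temperature with compound, then Ub-Rho substrate (150 nM final) added. Kinetic fluorescence at 480/540 nm over 6 reads at 60 s intervals; 50 mM HEPES pH 7.8, 0.5 mM EDTA, 0.1 mg/ml BSA, 1 mM TCEP, 0.01% Tween-20.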
Coupling enz: qHTS Assay for Inhibitors of Fructose-1,6-bisphosphate Aldolase from Giardia Lamblia: Coupling assay counterscreen | coupling enzyme system counterscreen, AmpLite Red fluorescence | activity change, negative = inhibition, % at 58.2 µM, hits read low | 290,000 tested, 0.67% active; in the data active means activity change below about -30%
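Coupling enzymes only (glyceraldehyde-3-phosphate) + compound, at 57.5 uM final, 10 min RT; add substrate/coupling/AmpLite Red mix, 20 min RT; fluorescence ex 525/em 598 nm. Actives flag coupling-system interference.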
The depositor's hits bear a star. On the % scale 0 is the no-effect control and ±100 the full control effect.

How did O=C(Nc1cccc(C(F)(F)F)c1)N1CC2CCCN2c2ccccc21 (configuration not stated) do in these assays?
USP1-UAF1 inh: -15%

Results for COc1ccc(N(CC(=O)NCCSCc2c(F)cccc2Cl)S(C)(=O)=O)cc1OC ?
KCNH2 WT inh: 6; Giardia kill: 0; KCNH2 3.1 block: -5; USP1-UAF1 inh: -13%; Coupling enz: -1

Results for Cc1ccc(Sc2ccc(CO)cc2[N+](=O)[O-])cc1 ?
KCNH2 WT inh: 2; Giardia kill: -8; KCNH2 3.1 block: 7; USP1-UAF1 inh: inconclusive; Coupling enz: 1

Results for Cc1ccccc1Cn1c(=N)n(CC(O)c2ccco2)c2ccccc21 (configuration not stated) ?
KCNH2 WT inh: 51; Giardia kill: -8; KCNH2 3.1 block: -22; USP1-UAF1 inh: -17%; Coupling enz: 1

How did COc1ccc(NC(=O)CN2CCN(CC(=O)Nc3ccc(F)cc3F)CC2)cc1 do in these assays?
KCNH2 WT inh: -120*; Giardia kill: 8; KCNH2 3.1 block: -117*; USP1-UAF1 inh: -13%; Coupling enz: 4

How did Cc1noc(C)c1-c1ccc2ncnc(NC3CCCc4ccccc43)c2c1 (configuration not stated) do in these assays?
Coupling enz: 0

What do the screens show for `O=C(/C=C/c1ccc([N+](=O)[O-])cc1)N1CCN(c2ccccc2F)CC1`?
KCNH2 WT inh: 8; Giardia kill: 18; KCNH2 3.1 block: -34; USP1-UAF1 inh: -5%; Coupling enz: 4

What do the screens show for `C#CC(C)OC(=O)Nc1cccc(Cl)c1` (configuration not stated)?
Coupling enz: 1

How did COC(=O)c1ccc(CNC(=O)c2ccc(OCC(=O)N3CCOCC3)c(OC)c2)cc1 do in these assays?
KCNH2 WT inh: -152*; Giardia kill: 22; KCNH2 3.1 block: -193*; USP1-UAF1 inh: -10%

Results for Cn1nc(-c2cccnc2)nc2c(=O)n(C)c(=O)nc1-2 ?
Giardia kill: -86*

Results for O=C1C(=O)c2ccc(-c3ccccc3)cc2-c2ccccc21 ?
KCNH2 WT inh: -11; Giardia kill: -1; KCNH2 3.1 block: 2; USP1-UAF1 inh: 5µM*; Coupling enz: -72*

What do the screens show for `O=C(C1CC1)N1CCN(c2nc3ccc(F)cc3s2)CC1`?
USP1-UAF1 inh: -20%

Results for CC(C)(C)n1cnc2cc(NCc3ccc(Br)cc3)ccc21 ?
KCNH2 WT inh: 23; Giardia kill: -5; KCNH2 3.1 block: -96*; USP1-UAF1 inh: -20%; Coupling enz: -2

Results for CCOC(=O)NC(=O)/C(C#N)=C\NNc1ncc(C(F)(F)F)cc1Cl ?
KCNH2 WT inh: -71*; Giardia kill: -6; KCNH2 3.1 block: 10; USP1-UAF1 inh: -10%; Coupling enz: 1

Results for CC(C)C[C@H](NC(=O)[C@H](CO)NC(=O)[C@H](C)NC(=O)[C@H](CCCN=C(N)N)NC(=O)[C@H](CCCN=C(N)N)NC(=O)[C@@H](N)CC(C)C)C(=O)NCC(=O)O ?
Coupling enz: 1

Results for COc1ccc(CNC(=O)C2(CC3CC(c4ccccc4)=NO3)CCN(C(=O)CCCCCBr)CC2)cc1 (configuration not stated) ?
KCNH2 WT inh: -112*; Giardia kill: -7; KCNH2 3.1 block: -133*; USP1-UAF1 inh: 12%

Results for Cc1ccccc1SCC(=O)OCC(=O)Nc1sccc1C(N)=O ?
KCNH2 WT inh: 13; Giardia kill: -13; KCNH2 3.1 block: -74*; USP1-UAF1 inh: -23%; Coupling enz: -5

Results for C=C(C)c1cccc(C(C)(C)NC(=O)N2CCCC2)c1 ?
KCNH2 WT inh: 11; Giardia kill: 1; KCNH2 3.1 block: 17; USP1-UAF1 inh: -10%; Coupling enz: -4

What do the screens show for `COc1cc(/C=C(\C#N)C(=O)c2c[nH]c3ccccc23)cc(OC)c1O`?
KCNH2 WT inh: 3; Giardia kill: -7; KCNH2 3.1 block: 7; USP1-UAF1 inh: 28µM*; Coupling enz: -14

How did Cc1cc(C)c2sc(N(CCCN(C)C)C(=O)c3ccc(Br)s3)nc2c1 do in these assays?
KCNH2 WT inh: -23; Giardia kill: -3; KCNH2 3.1 block: -82*; USP1-UAF1 inh: -6%; Coupling enz: 3

What do the screens show for `CC(=O)N1CCC2(CC1)CN(c1ccccc1)C2`?
Coupling enz: -4

How did CC(=O)N1N=C(c2ccccc2)OC1c1ccc([N+](=O)[O-])s1 (configuration not stated) do in these assays?
KCNH2 WT inh: 5; Giardia kill: -27; KCNH2 3.1 block: -9; USP1-UAF1 inh: 25µM*; Coupling enz: -27

What do the screens show for `CCc1ccc(NC(=O)C(C)OC(=O)c2cccc(S(=O)(=O)N3CCc4ccccc4C3)c2)cc1` (configuration not stated)?
KCNH2 WT inh: -5; Giardia kill: -7; KCNH2 3.1 block: -5; USP1-UAF1 inh: -10%; Coupling enz: -45*

What do the screens show for `CCc1ccc(C2N3CC4(C)CN2CC(c2ccccc2)(C3)C4=O)cc1` (configuration not stated)?
USP1-UAF1 inh: -2%

Results for Cc1nc2cccc(C(=O)Oc3ccc([N+](=O)[O-])cc3)c2o1 ?
KCNH2 WT inh: 7; Giardia kill: -12; KCNH2 3.1 block: -8; USP1-UAF1 inh: -23%; Coupling enz: -1

How did CCN(CC)CCCNC(=O)c1ccc2c(c1)NC(=O)C(CS(=O)(=O)Cc1ccc(F)cc1Cl)N2 (configuration not stated) do in these assays?
USP1-UAF1 inh: -3%

How did Cc1ccc(C(=O)N/C(=C\c2cccs2)C(=O)NCCCn2ccnc2)cc1C do in these assays?
KCNH2 WT inh: -75*; Giardia kill: 11; KCNH2 3.1 block: inconclusive; USP1-UAF1 inh: -11%; Coupling enz: 4

Results for COc1ccccc1-n1c(SCC(N)=O)nc2c(c1=O)SCC2 ?
KCNH2 WT inh: -7; Giardia kill: 12; KCNH2 3.1 block: -70*; USP1-UAF1 inh: 3%; Coupling enz: -6

Results for CCOc1ccc(NC(=O)c2ccc(F)c(S(=O)(=O)N3CCCC3)c2)cc1 ?
KCNH2 WT inh: -12; KCNH2 3.1 block: 4; USP1-UAF1 inh: -22%

What do the screens show for `Cc1cccc(CN2C(=O)NC(c3ccccc3)(c3ccccc3)C2=O)c1`?
KCNH2 WT inh: 4; Giardia kill: 28; KCNH2 3.1 block: -89*; USP1-UAF1 inh: -13%; Coupling enz: -6

What do the screens show for `Cc1ccc(S(=O)(=O)/N=C2/C=C(C3C(=O)CC(C)(C)CC3=O)C(=O)c3ccccc32)cc1`?
KCNH2 WT inh: 3; Giardia kill: 12; KCNH2 3.1 block: -14; USP1-UAF1 inh: inconclusive; Coupling enz: -48*

High-throughput results (PubChem BioAssay)
